# Screening data: PubChem BioAssay, National Center for Advancing Translational Sciences (NCATS)
# D3 antag: blocks the human D3 dopamine receptor; P35462; D3R cells, DiscoveRx beta-arrestin luminescence, antagonist mode; active compounds read low; max response, negative = inhibition, %; actives 2.5% (n = 360,000); AID 652054; in the data active = max response below about -50%; inconclusive = no clear call, values can overlap the other calls; also: % is scaled to controls: 0 for no effect and ±100 for the full control effect
# Target sequence (P35462 whole entry, looked up): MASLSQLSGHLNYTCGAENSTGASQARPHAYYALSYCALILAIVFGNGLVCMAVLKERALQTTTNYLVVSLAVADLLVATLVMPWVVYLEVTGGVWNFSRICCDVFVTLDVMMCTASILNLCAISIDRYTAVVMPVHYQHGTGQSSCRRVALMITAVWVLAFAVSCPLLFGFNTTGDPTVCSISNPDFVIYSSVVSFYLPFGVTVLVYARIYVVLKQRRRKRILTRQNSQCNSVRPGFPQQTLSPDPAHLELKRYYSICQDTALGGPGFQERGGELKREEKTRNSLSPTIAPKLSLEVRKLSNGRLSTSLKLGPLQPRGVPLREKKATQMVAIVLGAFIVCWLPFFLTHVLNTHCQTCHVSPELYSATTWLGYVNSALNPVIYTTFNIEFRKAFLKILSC
#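 Cells expressing the human receptor were seeded at 1500 cells/well, incubated overnight at 37 degrees C in 5% CO2, then exposed to library compounds with dopamine controls for 90 minutes at 37 degrees C before luminescent detection.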
# GRP78 ERSR act: ER stress response induction in glioma. U87-MG GRP78 promoter luciferase reporter, 16 h. Potency, µM, for the others: at the top dose activation, most hits filed as activators. actives 0.02% (n = 420,000). AID 602332; also: potency is read from the fitted curve at half-maximal effect; series mostly up to about 76 µM; % of control where 0% means no effect; nearly all actives have a fitted effect of over 35% in size
#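 ERSR induction read as luciferase luminescence (Bright-Glo, 10 min at room temperature) in stably transfected human U87-MG glioma cells exposed to compounds for 16 h, using GRP78 as sensor.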
# DRD3 agonist: agonists of human D3 dopamine receptor; max activation, %; actives 0.58% (n = 410,000); D3R DiscoveRx beta-arrestin cells, luminescence, 90 min; in the data active = max activation above about 30%; also: 0% is about no effect
#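 Agonist-mode cell screen: cells plated at 1500/well and incubated overnight at 37 °C, then exposed to library compounds for 90 min at 37 °C. Detection reagent was added for 30–60 min at room temperature, and luminescence was read.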
# Nrf2 ARE act: Nrf2 pathway activation; AREc32 ARE-luciferase reporter (MCF7-derived line), luminescence, 24 h; Potency, µM (top dose mostly 46.1 µM), inactives show at the highest dose activation, actives largely listed as activators; actives 0.31% (n = 410,000); AID 624171; also: potency is read from the fitted curve at half-maximal effect; % of control where 0% means no effect; nearly all actives have a fitted effect of over 65% in size
#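 AREc32 cells carrying an ARE-driven firefly luciferase, 1000 cells/well in OPTI-MEM with 5% FBS, dosed after overnight attachment and incubated 24 hr at 37 deg C. Steady-Glo luminescence read after 30 min at RT.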
# An asterisk follows results filed as active; ? = inconclusive; / = not tested or not shown; [ ] = another dose, or the depositor's remark. In the library only some 3% were active in any assay of this set; here they are far more common. Unless noted, calls follow the shape of the dose curve; as a rule, active = well fitted curve in the direction sought with a large enough effect; inconclusive = small, poorly fitted or top-dose-only effect, or another doubt; inactive = no such curve, though single readings can be large; an effect the other way counts as inactive or inconclusive.
SMILES,D3 antag,GRP78 ERSR act,DRD3 agonist,Nrf2 ARE act
Brc1ccccc1OCCCN1CCCCCC1,-82.0*,2.4%,-24.3,-0.2%
O=C(COCc1cc(-c2cccs2)on1)NCc1ccccc1Cl,/,-3.2%,-10.3,11.7%
O=[N+]([O-])c1ccc(Cl)cc1CN1CCCCCC1,-3.6,-5.5%,-12.8,-0.3%
Cn1c(=O)c(C(=O)CCl)c(N)n(CC2CC2)c1=O,0.0,-4.3%,34.5*,-0.2%
O=S(=O)(Nc1cccc2cccnc12)C1CC1,/,-2.8%,/,/
COc1ccc(C(CNC(=O)c2cccc(Br)c2)N2CCCC2)cc1 (configuration not stated),-86.8*,-1.3%,-5.1,-0.7%
c1ccc(-c2ccccc2OCCCCN2CCCCC2)cc1,-71.4*,-5.4%,-38.1,0.0%
CN(C)S(=O)(=O)c1ccc(NC(=O)CN2CCN(c3ccccn3)CC2)cc1,11.3,2.8%,66.1*,-0.2%
Oc1cccc(/C=C/c2ccc3cccc(O)c3n2)c1,?,?,1.1,4.47µM*
Cc1ccc(S(=O)(=O)NNc2nc3ccccc3nc2C(F)(F)F)cc1,-54.5*,11.8%,0.5,6.1%
Cc1cccc(N2CCN(C(=O)c3ccoc3C)CC2)c1C,6.8,-2.7%,35.6*,-0.6%
CCNc1c([N+](=O)[O-])c(=O)n(CC)c2ccccc12,2.7,-1.9%,-1.6,-0.3%
CCOc1ccc(Nc2ccc([N+](=O)[O-])c3nonc23)cc1,-67.2*,1.1%,-16.2,10.9%
Cc1cc(OCCn2cc(C(=O)c3cccs3)c3ccccc32)ccc1Cl,/,-0.5%,7.2,6.7%
O=C(c1cccc(Cl)c1Cl)N(Cc1ccco1)Cc1cccs1,/,0.3%,/,/
CCn1nc(C(=O)Nc2cccc3ccccc23)c(Cl)c1Cl,-2.9,-3.7%,-8.3,7.08µM*
CC1CCCN(CCC(=O)Nc2ccc(F)c(F)c2)C1 (configuration not stated),?,-8.6%,-7.3,-0.3%
COC(=O)c1cc2ccc(OC)cc2c2cc(OC)c(OC)cc12,135.9,-2.0%,80.4*,5.2%
O=C(NCCN1CCN(C(=O)c2ccc(F)cc2)CC1)c1ccc(F)cc1,-79.4*,-2.2%,-10.1,-0.5%
CN1CCN(c2ccccc2NS(=O)(=O)c2ccc3c(c2)CCN3C(=O)C2CCC2)CC1,-51.8*,-4.9%,-12.0,2.4%
Cc1cccc2c(N3CCCC3)nc(CNS(=O)(=O)c3ccc4ccccc4c3)nc12,/,-6.3%,/,/
Cc1ccccc1NC(=O)CSc1nc2ccc(NC(=O)c3ccccc3)cc2s1,/,-1.7%,4.6,5.6%
CC(C)c1ccc(/C=C2\C=Cc3ccccc32)cc1,/,9.4%,/,/
COc1ccccc1-c1ccnc(-n2ncc(C(=O)NCCc3ccccn3)c2C)n1,/,-0.8%,/,/
CC(CN1CCCCC1)OC(=O)c1cccc(F)c1 (configuration not stated),-50.8*,9.5%,-24.0,0.0%
SMILES,D3 antag,GRP78 ERSR act,DRD3 agonist,Nrf2 ARE act
COc1ccc2occ(C(=O)c3ccc(N)cc3)c2c1,2.6,-2.8%,6.3,-0.4%
c1ccc(-c2nc(NCC3CCCO3)c3ccccc3n2)nc1 (configuration not stated),-52.8*,-1.1%,0.0,-1.3%
O=C(COC(=O)/C=C/c1cc(Br)ccc1F)Nc1ccc2[nH]c(=O)[nH]c2c1,-10.2,-4.4%,88.3*,6.4%
O=C(NC(NC(=S)Nc1c(Cl)cc(Cl)cc1Cl)C(Cl)(Cl)Cl)OCc1ccccc1 (configuration not stated),-76.1*,-3.4%,1.4,12.2%
c1ccc2c(c1)CC(N1CCCCC1)c1ccccc1S2 (configuration not stated),-1.1,2.0%,-3.1,-0.3%
O=C(NCc1ccccc1)c1nc2ccccc2s1,-4.1,3.2%,-4.6,0.3%
CC[C@H](C)[C@H](NC(=O)[C@H](CO)NC(=O)[C@H](C)NC(=O)[C@H](C)NC(=O)[C@H](CCC(N)=O)NC(=O)[C@H](CCCCN)NC(=O)[C@H](CCCN=C(N)N)NC(=O)[C@@H](N)CS)C(=O)N[C@@H](CCCCN)C(=O)N[C@H](C(=O)N[C@@H](C)C(=O)N[C@H](C(=O)N[C@@H](CO)C(=O)O)C(C)C)C(C)C,/,-0.2%,/,/
O=C(NC1CC2CCCC(C1)N2C(=O)Nc1ccc(F)cc1)c1ccccc1 (configuration not stated),-4.1,-4.8%,0.5,-0.5%
C=CCN(CC=C)CC(O)CN(c1cc([N+](=O)[O-])ccc1OC)S(=O)(=O)c1ccccc1 (configuration not stated),-84.1*,-4.3%,-41.3,0.1%
Cc1cccn2c(=O)c(C=NCc3ccccc3)c(NCCO)nc12,-71.8*,-2.4%,-6.4,0.1%
